# Test results as given in the supplement of paper PMC6555819.
# Assays:
# Experiment in all cases: PBM binding z-score (relative to random genomic background probes); higher = stronger binding; sequences stand for … in GC…GCGATTGACAGCGTAGAATGAAGG
# [1] = tested on: FXR:RXRa (NR concentration 270 nM, RXRa partner concentration 90 nM)
# Method in brief: (§1)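 Scanned fluorescence from custom Agilent 4×180K protein-binding microarrays was regression-normalized. Binding z-scores use random background probes as reference. Ligand-free nuclear receptor dimers were incubated on the arrays for 1 h and detected with antibodies against each partner (one per run).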
# [2] = tested on: LXRa:RXRa (NR concentration 270 nM, RXRa partner concentration 90 nM)
# Method in brief: as §1
# [3] = tested on: LXRa homodimer (NR concentration 270 nM)
# Method in brief: as §1
# [4] = tested on: LXRb:RXRa (NR concentration 270 nM, RXRa partner concentration 90 nM)
# Method in brief: as §1
# [5] = tested on: LXRb homodimer (NR concentration 270 nM)
# Method in brief: as §1
# [6] = tested on: PPARa:RXRa (NR concentration 270 nM, RXRa partner concentration 90 nM)
# Method in brief: as §1
# [7] = tested on: PPARg:RXRa (NR concentration 180 nM, RXRa partner concentration 90 nM)
# Method in brief: as §1
# [8] = tested on: PPARg:RXRa 270nM:90nM, anti-RXR (NR concentration 270 nM, RXRa partner concentration 90 nM)
# Method in brief: as §1
# [9] = tested on: PPARg:RXRa 30nM:10nM, anti-RXR (NR concentration 30 nM, RXRa partner concentration 10 nM)
# Method in brief: as §1
# [10] = tested on: PPARg:RXRa 90nM:30nM, anti-RXR (NR concentration 90 nM, RXRa partner concentration 30 nM)
# Method in brief: as §1
sequence,measurement,setting,value
ATCTCTAGGTAACCAAGTACAGTGAATGCCGAAC,PBM binding z-score,[1],0.125
same,PBM binding z-score,[2],0.246
same,PBM binding z-score,[3],0.247
same,PBM binding z-score,[4],0.353
same,PBM binding z-score,[5],0.673
same,PBM binding z-score,[6],0.645
same,PBM binding z-score,[7],0.752
same,PBM binding z-score,[8],0.425
same,PBM binding z-score,[9],0.0273
same,PBM binding z-score,[10],0.341
CCCGACAGGTGAGAAGGTAACTCAGCCTCGATTA,PBM binding z-score,[1],-0.0059
same,PBM binding z-score,[2],0.3
same,PBM binding z-score,[3],0.072
same,PBM binding z-score,[4],0.291
same,PBM binding z-score,[5],-0.434
same,PBM binding z-score,[6],0.726
same,PBM binding z-score,[7],0.396
same,PBM binding z-score,[8],0.584
same,PBM binding z-score,[9],-0.2
same,PBM binding z-score,[10],0.0512
ACTATTAGTTGACTTAGAGCAACCGATACGACGC,PBM binding z-score,[1],-0.404
same,PBM binding z-score,[2],0.0474
same,PBM binding z-score,[3],-0.0686
same,PBM binding z-score,[4],0.0226
same,PBM binding z-score,[5],0.635
same,PBM binding z-score,[6],-0.306
same,PBM binding z-score,[7],0.964
same,PBM binding z-score,[8],-0.296
same,PBM binding z-score,[9],0.379
same,PBM binding z-score,[10],0.173
CCTACTGGGCCATCAGGTCCTTGATATCAACGTT,PBM binding z-score,[1],-0.312
same,PBM binding z-score,[2],-0.421
same,PBM binding z-score,[3],-0.282
same,PBM binding z-score,[4],-0.452
same,PBM binding z-score,[5],-0.521
same,PBM binding z-score,[6],0.449
same,PBM binding z-score,[7],0.742
same,PBM binding z-score,[8],1.4
same,PBM binding z-score,[9],-0.0903
same,PBM binding z-score,[10],0.582
GCATATAGGTAATACATGGTGAAAGTCCGATTGT,PBM binding z-score,[1],-0.0336
same,PBM binding z-score,[2],0.0177
same,PBM binding z-score,[3],0.188
same,PBM binding z-score,[4],-0.279
same,PBM binding z-score,[5],-0.173
same,PBM binding z-score,[6],0.369
same,PBM binding z-score,[7],0.96
same,PBM binding z-score,[8],0.694
same,PBM binding z-score,[9],0.313
same,PBM binding z-score,[10],0.476
TATACAGGGTCGAAGGCCAGAGTACGAATGTCGA,PBM binding z-score,[1],1.27
same,PBM binding z-score,[2],1.32
same,PBM binding z-score,[3],-0.263
same,PBM binding z-score,[4],1.01
same,PBM binding z-score,[5],0.799
same,PBM binding z-score,[6],2.44
same,PBM binding z-score,[7],2.45
same,PBM binding z-score,[8],3.28
same,PBM binding z-score,[9],1.28
same,PBM binding z-score,[10],2.65
TTACCAAGGTGAAGGTCGTTCATCCCTCTGTAGA,PBM binding z-score,[1],1.75
same,PBM binding z-score,[2],2.56
same,PBM binding z-score,[3],0.0622
same,PBM binding z-score,[4],1.51
same,PBM binding z-score,[5],-0.519
same,PBM binding z-score,[6],2.77
same,PBM binding z-score,[7],3.06
same,PBM binding z-score,[8],4.13
same,PBM binding z-score,[9],2.5
same,PBM binding z-score,[10],3.8
CCTATTAGTTGACGATAAGGGCAACCGAAGCTCG,PBM binding z-score,[1],0.29
same,PBM binding z-score,[2],0.114
same,PBM binding z-score,[3],-0.102
same,PBM binding z-score,[4],0.152
same,PBM binding z-score,[5],0.201
same,PBM binding z-score,[6],0.204
same,PBM binding z-score,[7],0.482
same,PBM binding z-score,[8],0.0797
same,PBM binding z-score,[9],0.0506
same,PBM binding z-score,[10],0.157
GCTAGCAAGCCATTTGGGTCACTCAATGACGGGC,PBM binding z-score,[1],-0.28
same,PBM binding z-score,[2],-0.493
same,PBM binding z-score,[3],-0.817
same,PBM binding z-score,[4],-0.134
same,PBM binding z-score,[5],-0.898
same,PBM binding z-score,[6],1.15
same,PBM binding z-score,[7],0.614
same,PBM binding z-score,[8],0.042
same,PBM binding z-score,[9],-0.634
same,PBM binding z-score,[10],-0.546
CCTACTGGGCCTAGGTCATTGATCAGTCAAAGCA,PBM binding z-score,[1],0.983
same,PBM binding z-score,[2],1.42
same,PBM binding z-score,[3],0.403
same,PBM binding z-score,[4],1.31
same,PBM binding z-score,[5],-0.469
same,PBM binding z-score,[6],1.77
same,PBM binding z-score,[7],0.62
same,PBM binding z-score,[8],1.47
same,PBM binding z-score,[9],-0.181
same,PBM binding z-score,[10],1.03
ACAGACAGGTGATGAAGGTAACGCAGGCTATCAT,PBM binding z-score,[1],-0.062
same,PBM binding z-score,[2],-0.206
same,PBM binding z-score,[3],-0.481
same,PBM binding z-score,[4],-0.283
same,PBM binding z-score,[5],-0.516
same,PBM binding z-score,[6],-0.00302
same,PBM binding z-score,[7],0.871
same,PBM binding z-score,[8],0.114
same,PBM binding z-score,[9],-0.0221
same,PBM binding z-score,[10],0.00481
CCAGACAGGTGAGAAAGTAACTCAGCCTCGATTA,PBM binding z-score,[1],-0.0524
same,PBM binding z-score,[2],0.0409
same,PBM binding z-score,[3],0.0347
same,PBM binding z-score,[4],0.0309
same,PBM binding z-score,[5],-0.167
same,PBM binding z-score,[6],0.206
same,PBM binding z-score,[7],0.1
same,PBM binding z-score,[8],-0.203
same,PBM binding z-score,[9],-0.427
same,PBM binding z-score,[10],-0.273
